# Results as given in article PMC7862700, “An all-to-all approach to the identification of sequence-specific readers for epigenetic DNA modifications on cytosine”.
# Key:
# Assay in all cases: DAPPL (digital affinity profiling via proximity ligation, sequencing); 10 mM Tris-HCl pH 7.5, 50 mM NaCl, 1 mM DTT, 4% glycerol, room temperature, 30 min; GST-TFs on glutathione beads, 16-mer random dsDNA library, 0.1% formaldehyde crosslink after washing; high values mean tight binding
# Details in all cases: protein: recombinant; tags: N-terminal GST; dsDNA, one strand shown
# ERF = target: T1, ERF (Homo sapiens, UniProt P50548 1-548)
# T1 sequence: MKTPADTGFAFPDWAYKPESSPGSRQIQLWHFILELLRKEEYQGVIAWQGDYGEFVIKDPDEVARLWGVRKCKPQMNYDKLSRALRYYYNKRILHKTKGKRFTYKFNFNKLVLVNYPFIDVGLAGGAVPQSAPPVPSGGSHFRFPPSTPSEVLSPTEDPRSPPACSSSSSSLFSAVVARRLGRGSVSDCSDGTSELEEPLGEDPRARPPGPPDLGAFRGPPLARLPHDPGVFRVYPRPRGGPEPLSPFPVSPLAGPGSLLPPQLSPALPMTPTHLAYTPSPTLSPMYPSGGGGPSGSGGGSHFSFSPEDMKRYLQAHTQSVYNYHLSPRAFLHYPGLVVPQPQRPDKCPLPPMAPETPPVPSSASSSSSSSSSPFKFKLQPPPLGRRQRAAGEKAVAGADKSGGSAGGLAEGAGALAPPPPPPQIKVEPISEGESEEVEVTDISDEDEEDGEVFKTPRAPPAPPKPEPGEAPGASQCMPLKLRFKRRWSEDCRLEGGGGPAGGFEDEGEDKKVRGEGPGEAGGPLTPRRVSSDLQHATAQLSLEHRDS
# How it was run: (§1)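 A tag-only sample was pooled with DNA-barcoded human transcription factors that had been expressed in yeast as GST fusions and captured on glutathione beads. The pools were incubated for 30 min at room temperature with 200 nmole of a random double-stranded 16-mer DNA library in Tris/NaCl/DTT/glycerol buffer, then washed, crosslinked with 0.1% formaldehyde, proximity-ligated (BsaI/T4 ligase, 1 h, 37 °C), PCR-amplified and sequenced on an Illumina NextSeq500. Binding signal is each hexamer's read frequency for a factor divided by its frequency for the tag-only sample.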
# ETV3L = target: T2, ETV3L (Homo sapiens, UniProt Q6ZN32 1-361)
# T2 sequence: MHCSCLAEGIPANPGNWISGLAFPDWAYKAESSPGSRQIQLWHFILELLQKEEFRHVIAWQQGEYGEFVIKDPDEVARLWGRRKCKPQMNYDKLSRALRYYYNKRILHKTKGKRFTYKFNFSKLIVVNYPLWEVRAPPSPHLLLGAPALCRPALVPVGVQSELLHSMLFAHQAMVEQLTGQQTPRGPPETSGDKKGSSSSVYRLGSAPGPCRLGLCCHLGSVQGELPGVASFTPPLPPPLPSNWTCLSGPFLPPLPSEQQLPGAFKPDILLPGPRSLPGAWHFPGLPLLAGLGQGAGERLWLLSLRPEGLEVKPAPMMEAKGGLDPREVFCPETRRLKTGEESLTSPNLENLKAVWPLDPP
# How it was run: as §1
# ETS2 = target: T3, ETS2 (Homo sapiens, UniProt P15036 1-469)
# T3 sequence: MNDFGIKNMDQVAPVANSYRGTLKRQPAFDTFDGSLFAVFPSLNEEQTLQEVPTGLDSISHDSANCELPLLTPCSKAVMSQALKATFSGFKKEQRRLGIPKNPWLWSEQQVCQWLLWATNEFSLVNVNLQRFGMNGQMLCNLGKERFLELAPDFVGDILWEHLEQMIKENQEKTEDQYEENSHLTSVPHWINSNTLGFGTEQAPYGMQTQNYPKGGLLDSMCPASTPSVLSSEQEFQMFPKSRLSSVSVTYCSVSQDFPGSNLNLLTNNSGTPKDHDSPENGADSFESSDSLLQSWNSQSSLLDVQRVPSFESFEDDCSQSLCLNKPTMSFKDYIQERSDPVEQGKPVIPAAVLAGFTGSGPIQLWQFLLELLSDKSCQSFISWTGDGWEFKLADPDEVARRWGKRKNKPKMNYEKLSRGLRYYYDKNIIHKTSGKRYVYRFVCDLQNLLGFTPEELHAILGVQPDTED
# How it was run: as §1
# SPDEF = target: T4, SPDEF (Homo sapiens, UniProt O95238 1-335)
# T4 sequence: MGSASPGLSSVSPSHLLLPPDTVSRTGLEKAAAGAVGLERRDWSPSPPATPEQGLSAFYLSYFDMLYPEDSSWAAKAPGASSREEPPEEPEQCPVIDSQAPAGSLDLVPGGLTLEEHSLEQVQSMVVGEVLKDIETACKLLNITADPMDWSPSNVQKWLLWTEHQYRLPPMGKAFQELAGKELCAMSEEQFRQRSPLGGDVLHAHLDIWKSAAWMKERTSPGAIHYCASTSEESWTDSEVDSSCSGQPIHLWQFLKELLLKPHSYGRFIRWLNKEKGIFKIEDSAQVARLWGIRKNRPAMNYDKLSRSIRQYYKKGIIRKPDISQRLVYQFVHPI
# How it was run: as §1
# ETV7 = target: T5, ETV7 (Homo sapiens, UniProt Q9Y603 1-341)
# T5 sequence: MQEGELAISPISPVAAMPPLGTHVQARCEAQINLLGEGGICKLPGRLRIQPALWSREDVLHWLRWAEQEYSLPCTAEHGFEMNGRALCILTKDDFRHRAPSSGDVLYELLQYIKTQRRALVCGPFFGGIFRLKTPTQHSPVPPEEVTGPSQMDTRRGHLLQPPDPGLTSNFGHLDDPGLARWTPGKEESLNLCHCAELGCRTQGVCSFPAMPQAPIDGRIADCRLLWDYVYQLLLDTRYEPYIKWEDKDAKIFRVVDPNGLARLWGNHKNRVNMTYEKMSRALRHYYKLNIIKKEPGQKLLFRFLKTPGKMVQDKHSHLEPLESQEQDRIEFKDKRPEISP
# How it was run: as §1
# ELF5 = target: T6, ELF5 (Homo sapiens, UniProt Q9UKW6-2 1-255)
# T6 sequence: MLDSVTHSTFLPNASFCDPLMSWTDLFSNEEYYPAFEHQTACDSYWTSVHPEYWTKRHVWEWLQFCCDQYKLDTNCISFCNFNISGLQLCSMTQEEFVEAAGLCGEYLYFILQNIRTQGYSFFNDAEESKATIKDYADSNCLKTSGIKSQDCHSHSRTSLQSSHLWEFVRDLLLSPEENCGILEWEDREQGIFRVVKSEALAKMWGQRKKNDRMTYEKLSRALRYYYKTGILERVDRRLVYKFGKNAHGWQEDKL
# How it was run: as §1
# ETV3 = target: T7, ETV3 (Homo sapiens, UniProt P41162-2 1-143)
# T7 sequence: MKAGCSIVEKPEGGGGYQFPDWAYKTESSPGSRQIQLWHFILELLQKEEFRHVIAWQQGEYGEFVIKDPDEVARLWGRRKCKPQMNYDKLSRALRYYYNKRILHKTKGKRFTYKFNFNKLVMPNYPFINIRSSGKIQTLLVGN
# How it was run: as §1
# ETV6 = ETV6 (Homo sapiens, UniProt P41212 1-452)
# How it was run: as §1
# Chain of ETV6 (P41212 whole entry): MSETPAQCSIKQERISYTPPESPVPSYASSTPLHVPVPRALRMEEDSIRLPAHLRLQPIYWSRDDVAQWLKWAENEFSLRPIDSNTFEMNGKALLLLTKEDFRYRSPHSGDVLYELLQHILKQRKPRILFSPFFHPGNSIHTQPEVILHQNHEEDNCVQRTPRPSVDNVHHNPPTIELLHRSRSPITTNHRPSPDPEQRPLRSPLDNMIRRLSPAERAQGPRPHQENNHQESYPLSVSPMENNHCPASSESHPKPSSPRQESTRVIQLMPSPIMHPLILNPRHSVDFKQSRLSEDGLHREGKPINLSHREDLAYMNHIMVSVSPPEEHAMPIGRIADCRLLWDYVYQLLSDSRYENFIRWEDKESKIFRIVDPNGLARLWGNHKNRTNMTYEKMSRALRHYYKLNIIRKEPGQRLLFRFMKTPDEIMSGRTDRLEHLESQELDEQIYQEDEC
Sequence,binding signal (ERF),binding signal (ETV3L),binding signal (ETS2),binding signal (SPDEF),binding signal (ETV7),binding signal (ELF5),binding signal (ETV3),binding signal (ETV6)
ATAGTA,"1.23 fold enrichment (6-mer frequency, TF over GST control)","1.11 fold enrichment (6-mer frequency, TF over GST control)","1.06 fold enrichment (6-mer frequency, TF over GST control)","1.07 fold enrichment (6-mer frequency, TF over GST control)","1.3 fold enrichment (6-mer frequency, TF over GST control)","1.13 fold enrichment (6-mer frequency, TF over GST control)","1.15 fold enrichment (6-mer frequency, TF over GST control)","1.25 fold enrichment (6-mer frequency, TF over GST control)"
TTTCAG,"1.38 fold enrichment (6-mer frequency, TF over GST control)","1.31 fold enrichment (6-mer frequency, TF over GST control)","1.27 fold enrichment (6-mer frequency, TF over GST control)","1.37 fold enrichment (6-mer frequency, TF over GST control)","1.13 fold enrichment (6-mer frequency, TF over GST control)","1.28 fold enrichment (6-mer frequency, TF over GST control)","1.27 fold enrichment (6-mer frequency, TF over GST control)","1.31 fold enrichment (6-mer frequency, TF over GST control)"
CCTAAT,"1.24 fold enrichment (6-mer frequency, TF over GST control)","1.33 fold enrichment (6-mer frequency, TF over GST control)","1.33 fold enrichment (6-mer frequency, TF over GST control)","1.36 fold enrichment (6-mer frequency, TF over GST control)","1.31 fold enrichment (6-mer frequency, TF over GST control)","1.25 fold enrichment (6-mer frequency, TF over GST control)","1.22 fold enrichment (6-mer frequency, TF over GST control)","1.31 fold enrichment (6-mer frequency, TF over GST control)"
ATCGAC,"1.1 fold enrichment (6-mer frequency, TF over GST control)","1.21 fold enrichment (6-mer frequency, TF over GST control)","1.1 fold enrichment (6-mer frequency, TF over GST control)","1.06 fold enrichment (6-mer frequency, TF over GST control)","1.28 fold enrichment (6-mer frequency, TF over GST control)","1.09 fold enrichment (6-mer frequency, TF over GST control)","1.25 fold enrichment (6-mer frequency, TF over GST control)","1.21 fold enrichment (6-mer frequency, TF over GST control)"
CTGTAT,"1.29 fold enrichment (6-mer frequency, TF over GST control)","1.24 fold enrichment (6-mer frequency, TF over GST control)","1.22 fold enrichment (6-mer frequency, TF over GST control)","1.44 fold enrichment (6-mer frequency, TF over GST control)","1.25 fold enrichment (6-mer frequency, TF over GST control)","1.34 fold enrichment (6-mer frequency, TF over GST control)","1.32 fold enrichment (6-mer frequency, TF over GST control)","1.31 fold enrichment (6-mer frequency, TF over GST control)"
AATGGC,"1.25 fold enrichment (6-mer frequency, TF over GST control)","1.3 fold enrichment (6-mer frequency, TF over GST control)","1.39 fold enrichment (6-mer frequency, TF over GST control)","1.29 fold enrichment (6-mer frequency, TF over GST control)","1.32 fold enrichment (6-mer frequency, TF over GST control)","1.44 fold enrichment (6-mer frequency, TF over GST control)","1.41 fold enrichment (6-mer frequency, TF over GST control)","1.51 fold enrichment (6-mer frequency, TF over GST control)"
TGTGCT,"1.19 fold enrichment (6-mer frequency, TF over GST control)","1.12 fold enrichment (6-mer frequency, TF over GST control)","1.12 fold enrichment (6-mer frequency, TF over GST control)","1.31 fold enrichment (6-mer frequency, TF over GST control)","1.18 fold enrichment (6-mer frequency, TF over GST control)","1.15 fold enrichment (6-mer frequency, TF over GST control)","1.18 fold enrichment (6-mer frequency, TF over GST control)","1.22 fold enrichment (6-mer frequency, TF over GST control)"
TAGCAC,"1.33 fold enrichment (6-mer frequency, TF over GST control)","1.21 fold enrichment (6-mer frequency, TF over GST control)","1.15 fold enrichment (6-mer frequency, TF over GST control)","1.14 fold enrichment (6-mer frequency, TF over GST control)","1.08 fold enrichment (6-mer frequency, TF over GST control)","1.09 fold enrichment (6-mer frequency, TF over GST control)","1.1 fold enrichment (6-mer frequency, TF over GST control)","1.02 fold enrichment (6-mer frequency, TF over GST control)"
TTGCCC,"1.3 fold enrichment (6-mer frequency, TF over GST control)","1.41 fold enrichment (6-mer frequency, TF over GST control)","1.43 fold enrichment (6-mer frequency, TF over GST control)","1.38 fold enrichment (6-mer frequency, TF over GST control)","1.38 fold enrichment (6-mer frequency, TF over GST control)","1.22 fold enrichment (6-mer frequency, TF over GST control)","1.35 fold enrichment (6-mer frequency, TF over GST control)","1.23 fold enrichment (6-mer frequency, TF over GST control)"
